Bioassay records deposited in PubChem by National Center for Advancing Translational Sciences (NCATS).
hNpr1 antagonist = human Npr1 receptor antagonism. P16066. HEK293 hNpr1 GloSensor cGMP, ANP-stimulated luminescence. Potency, µM (doses to about 46.3 µM), inactives show at the highest dose activity change, negative = inhibition, actives largely listed as inhibitors. actives 1.6% (n = 76,000); calls by dose curve; also: potency is read from the fitted curve at half-maximal effect; % is scaled to controls: 0 for no effect and ±100 for the full control effect; nearly all actives have a fitted effect of over 60% in size
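HEK293 cells stably expressing human Npr1 and cGMP GloSensor pGS-40F, loaded 2 h with 2% GloSensor reagent, given compound 30 min at room temperature. Luminescence read before and 20 min after 0.1 nM hNppA.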
NIH3T3 tox = NIH 3T3 cell cytotoxicity; actives 4.3% (n = 94,000); NIH 3T3 viability, CellTiter-Glo ATP luminescence, 48-72 h; Potency, µM (doses to about 96.7 µM), without a hit: top-dose activity change, negative = cytotoxicity, hits mostly inhibitors; AID 1345082; also: potency is read from the fitted curve at half-maximal effect; % is scaled to controls: 0 for no effect and ±100 for the full control effect; nearly all actives have a fitted effect of over 55% in size
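Viability of NIH 3T3 cells after 48 or 72 hr compound treatment at 37 °C was assessed by CellTiter-Glo, with luminescence imaged following a 10 min room-temperature step.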
Luciferase inh = inhibitors of firefly (Photinus pyralis) luciferase. Potency, µM (doses to about 115 µM), most hits filed as inhibitors. purified P. pyralis luciferase, luminescence, biochemical. AID 1347043. P08659. actives 2.5% (n = 76,000); also: potency is read from the fitted curve at half-maximal effect; % is scaled to controls: 0 for no effect and ±100 for the full control effect; nearly all actives have a fitted effect of over 65% in size
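Biochemical qHTS: compound (6-point titration) added to 10uM D-luciferin plus 10uM ATP in Tris acetate pH 7.5 buffer with Mg, Tween-20 and BSA, then purified enzyme at 10nM; light output imaged.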
GPT2 inhibitor = GPT2 alanine aminotransferase inhibition; Recombinant GPT2, coupled pyruvate oxidase/HRP Amplex Red fluorescence; AID 1671188; actives 0.25% (n = 100,000); Potency, µM (series often up to 57.7 µM), for the others: top-dose activity change, negative = inhibition, actives largely listed as inhibitors; also: potency is read from the fitted curve at half-maximal effect; % is scaled to controls: 0 for no effect and ±100 for the full control effect; nearly all actives have a fitted effect of over 60% in size
Target sequence (Q8TD30 whole entry, looked up): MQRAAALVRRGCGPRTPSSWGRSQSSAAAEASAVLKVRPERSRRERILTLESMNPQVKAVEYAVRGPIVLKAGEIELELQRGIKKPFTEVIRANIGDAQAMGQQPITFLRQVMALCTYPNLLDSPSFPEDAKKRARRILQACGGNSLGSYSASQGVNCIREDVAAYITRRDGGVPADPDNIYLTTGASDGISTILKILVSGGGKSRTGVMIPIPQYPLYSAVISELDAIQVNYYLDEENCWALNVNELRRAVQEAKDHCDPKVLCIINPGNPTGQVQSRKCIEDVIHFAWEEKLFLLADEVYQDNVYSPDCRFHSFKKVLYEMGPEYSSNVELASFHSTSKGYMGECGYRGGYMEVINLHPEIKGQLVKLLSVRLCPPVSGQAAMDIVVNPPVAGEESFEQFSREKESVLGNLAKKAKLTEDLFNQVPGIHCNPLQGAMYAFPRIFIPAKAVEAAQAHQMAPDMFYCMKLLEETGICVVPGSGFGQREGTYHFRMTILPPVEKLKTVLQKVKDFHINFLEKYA
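Recombinant GPT2 (10ng/uL) with 250uM a-KG and 2mM L-alanine, 30 min at room temperature, in HEPES pH 7.5 buffer. Pyruvate detected by pyruvate oxidase/HRP/Amplex Red fluorescence after 30 min in the dark; AOA (50uM) as positive control.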
HEK293 tox = kills HEK 293 cells; HEK 293 viability, ATP luminescence (CellTiter-Glo), 48-72 h; Potency, µM (series often up to 115 µM), inactives show at the top dose activity change, negative = cytotoxicity, actives largely listed as inhibitors; actives 6.6% (n = 94,000); also: potency is read from the fitted curve at half-maximal effect; % is scaled to controls: 0 for no effect and ±100 for the full control effect; nearly all actives have a fitted effect of over 60% in size
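ATP-coupled CellTiter-Glo luminescence served as viability read-out, recorded 10 min after reagent addition at room temperature. HEK 293 cells, 250 cells/well, had been incubated with pintool-transferred compound for 48 or 72 hr at 37 degree Celsius.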
NPR1 antag cnf = hNpr1 antagonism, confirmation assay | shares compounds with hNpr1 antagonist | HEK293 hNpr1 cGMP GloSensor luminescence, ANP-stimulated | Potency, µM (top dose mostly 57.6 µM), for inactives: top-dose activity change, negative = inhibition, usual class: inhibitors | actives 76% (n = 1,400); calls by dose curve; also: potency is read from the fitted curve at half-maximal effect; nearly all actives have a fitted effect of over 70% in size
NPR2 antag = hNpr2 antagonism, selectivity versus Npr1; shares compounds with hNpr1 antagonist; HEK293 hNpr2 GloSensor cGMP luminescence, CNP-stimulated; Potency, µM (series often up to 57.6 µM), without a hit: at the highest dose activity change, negative = inhibition, actives largely listed as inhibitors; actives 67% (n = 1,400); AID 1347046; calls by dose curve; also: potency is read from the fitted curve at half-maximal effect; nearly all actives have a fitted effect of over 70% in size
FLuc inh counter = counter-screen for Npr1 antagonists: firefly luciferase inhibitors; AID 1347047; shares compounds with hNpr1 antagonist; purified FLuc enzyme, luminescence, Km substrate; actives 0.7% (n = 1,400); Potency, µM (top dose mostly 57.6 µM), without a hit: top-dose activity change, negative = inhibition, usual class: inhibitors; also: potency is read from the fitted curve at half-maximal effect; 0% is about no effect
GloSensor cGMP = counter-screen for Npr1 antagonists: GloSensor control cell line. Potency, µM (doses to about 57.6 µM), inactives show at the top dose activity change, negative = inhibition, usual class: inhibitors. shares compounds with hNpr1 antagonist. HEK293 GloSensor cGMP, SNP-stimulated, luminescence. AID 1347051. actives 69% (n = 1,400); calls by dose curve; also: potency is read from the fitted curve at half-maximal effect; % is scaled to controls: 0 for no effect and ±100 for the full control effect; nearly all actives have a fitted effect of over 70% in size
GPT2 inh cnf = human alanine aminotransferase 2 inhibition, confirmatory; shares compounds with GPT2 inhibitor; GPT2 enzyme, coupled Amplex Red pyruvate fluorescence; Potency, µM, usual class: inhibitors; actives 90% (n = 95); AID 1671187
Numbers without * were called inactive; i = inactive; ? = inconclusive; . = no result given; [ ] = remark or other dose. The list is not random: actives were taken first. Their share in the collection is about 10%. Unless noted, calls follow the shape of the dose curve; as a rule, active = well fitted curve in the direction sought with a large enough effect; inconclusive = small, poorly fitted or top-dose-only effect, or another doubt; inactive = no such curve, though single readings can be large; an effect the other way counts as inactive or inconclusive.

SMILES	hNpr1 antagonist	NIH3T3 tox	Luciferase inh	GPT2 inhibitor	HEK293 tox	NPR1 antag cnf	NPR2 antag	FLuc inh counter	GloSensor cGMP	others
CN(Cc1ccc(N2CCCCC2)cc1)C(=O)c1ccc2c(c1)C(O)CCCCCN2C (stereo unspecified)	14.1µM*	?	i	-2.2%	35.5µM*	24.3µM*	21.7µM*	-0.4%	27.3µM*
O=C(NCc1cccs1)c1ccc2nnc(CC3CC3)n2c1	.	?	.	i	i	.	.	.	.
O=C(NC1CCCN(CCn2nc3n(c2=O)CCCC3)C1)c1ccc(C(F)(F)F)cc1 (stereo unspecified)	.	-15.7%	.	.	4.6%	.	.	.	.
COc1ccc(-c2cc(C[C@@H]3CC[C@H](O)[C@@H](CNCc4ccccc4OC)O3)no2)cc1	28.2µM*	56.2µM*	?	-3.8%[88.5 µM]	31.6µM*	31.4µM*	35.3µM*	?	?
CCOCC1(C)COc2ccc(C(=O)Nc3cccnc3)cc2N1 (stereo unspecified)	5.8%[70.6 µM]	-14.4%[138 µM]	i	1.3%[88.5 µM]	?	.	.	.	.
O=C(c1ccncc1)N1CC2CCC(C1)N2Cc1ccc(-c2ccccc2)cc1	?	?	i	3.4%	?	4.32µM*	5.44µM*	-2.8%	4.85µM*
O=C(CCC[C@H]1NC[C@@H]2C[C@H]1CN(Cc1ccccc1)C2)Nc1ccc(N2CCOCC2)cc1	-4.1%	-15.9%	?	7.08µM*	0.4%	.	.	.	.	GPT2 inh cnf=4.85*
CCc1noc(CC2CCOC3(CCN(S(=O)(=O)c4ccccc4Cl)CC3)C2)n1 (stereo unspecified)	?	-23.3%	i	4.6%	?	21.7µM*	21.7µM*	-0.5%	17.2µM*
COc1ccccc1CN1CCCn2nc(C)c(-c3ccccc3C(N)=O)c21	14.1µM*	?	i	-13.1%[88.5 µM]	22.4µM*	12.5µM*	31.4µM*	1.0%[86.2 µM]	9.94µM*
COc1ccc(NC2CCCN(C(=O)C(=O)CC(C)C)C2)cc1OC (stereo unspecified)	1.5%	1.9%	i	22.4µM*	1.3%	.	.	.	.	GPT2 inh cnf=3.43*
Cc1nn2c(c1-c1ccccc1Oc1ccccc1)N(Cc1cccc(C#N)c1)CCC2	3.16µM*	8.91µM*	i	2.3%[88.5 µM]	8.91µM*	2.22µM*	4.44µM*	-3.4%[86.2 µM]	1.77µM*
COc1ccc(CN2Cc3cc(NC(=O)c4ccc([N+](=O)[O-])cc4)ccc3OC(C)C2=O)c(OC)c1 (stereo unspecified)	-1.2%	-35.4%	i	i	-4.0%	.	.	.	.
Cn1c(CNC(=O)C2(Cc3ccccc3)CCCCC(=O)N2)nc2ccccc21 (stereo unspecified)	0.6%	?	i	i	?	.	.	.	.
CC(C)CCN1CCC(N2CCN(S(=O)(=O)c3ccc(F)c(F)c3)CC2)C1=O (stereo unspecified)	-9.6%	-27.8%	i	-9.0%	-23.6%	.	.	.	.
C=CC(=O)Nc1cccc(Nc2nc(Nc3ccc(NC4CN(CCF)C4)cc3OC)ncc2C(F)(F)F)c1	.	.	.	8.91µM*	.	.	.	.	.	GPT2 inh cnf=3.06*
COc1ccccc1C(=O)N1CCC(Cc2nc(-c3ccc(F)cc3)no2)CC1	6.31µM*	?	i	-3.5%	?	9.68µM*	12.2µM*	-0.3%	10.9µM*
Oc1cccc(-c2cc(C[C@@H]3CC[C@H](O)[C@@H](CNC4CCC4)O3)no2)c1	?	-4.7%[138 µM]	i	i	-9.4%[172 µM]	?	-14.1%[86.2 µM]	-3.4%[86.2 µM]	-25.5%[86.2 µM]
O=C(NCc1nnc2c(-c3nc(C4CC4)no3)cccn12)c1ccccc1Cl	1.6%	-17.5%	i	i	-19.9%	.	.	.	.
Cc1nn2c(c1-c1ccccc1Oc1ccccc1)N(Cc1cccc(O)c1)CCC2	2.51µM*	14.1µM*	i	-13.3%[88.5 µM]	22.4µM*	11.1µM*	25µM*	0.3%[86.2 µM]	11.1µM*
c1ccc(Nc2cc3c(cn2)NCCN(Cc2ccsc2)C3)cc1	-3.2%[70.6 µM]	?	i	?	?	.	.	.	.	GPT2 inh cnf=2.5*
O=C(Cn1nc2c(cc1=O)CCCC2)NCCn1ccc2c(Cl)cccc21	-6.4%	?	i	-8.1%	?	.	.	.	.
COc1cccc(CNC(=O)c2cn3cc(-c4cccc(C#N)c4)sc3n2)c1	.	-21.0%	.	i	?	.	.	.	.
O=C(Nc1cc(-c2ccncc2)nn1-c1ccccc1)c1ccccc1	.	?	.	4.4%	?	.	.	.	.
O=C(Cc1ccc(F)cc1)N1CCC(Cc2nc(-c3ccc(F)cc3)no2)CC1	12.6µM*	?	i	-3.9%	?	13.7µM*	13.7µM*	2.7%	10.9µM*
COCCN1CCNc2cc(Nc3ccc(N4CCOCC4)cc3)ncc2C1	2.3%[70.6 µM]	?	i	?	-27.0%[172 µM]	.	.	.	.	GPT2 inh cnf=5.59*
SMILES	hNpr1 antagonist	NIH3T3 tox	Luciferase inh	GPT2 inhibitor	HEK293 tox	NPR1 antag cnf	NPR2 antag	FLuc inh counter	GloSensor cGMP	others
CC1CCC(NC(=O)c2cc(-c3ccc[nH]3)n[nH]2)CC1 (stereo unspecified)	4.6%	0.0%	?	-28.0%	5.1%	.	.	.	.
CCOCCCNc1ncnc2c1CN(c1cccc(C)c1)C(=O)CN2C	.	-24.0%	.	?	-0.1%	.	.	.	.
O=C(NCc1ccccc1)c1nc2c(o1)CCN(Cc1ccc(F)c(Cl)c1)CC2	22.4µM*	44.7µM*	i	-5.6%[88.5 µM]	?	28µM*	28µM*	-1.8%[86.2 µM]	19.8µM*
O=C(O)C=Cc1ccc(O)c(O)c1	.	.	.	4.32µM*	.	.	.	.	.	GPT2 inh cnf=3.43*
CCC(=O)N1CCCN(c2ccnc3ccnn23)CC1	.	?	.	i	-3.9%[172 µM]	.	.	.	.
CCc1nccn1CC(=O)NC(C)c1cnn(-c2ccccc2C)c1C (stereo unspecified)	11.2µM*	?	i	-21.9%	?	?	?	-1.8%	?
